Source: PubChem BioAssay (National Center for Advancing Translational Sciences (NCATS))
An excerpt weighted towards active compounds, which were near 10% of everything screened.
PNC inhibitor = perinucleolar compartment assembly inhibition | activity change (PNC), negative = inhibition, % at 10 µM | AID 2417 | 3.1% of 140,000 active | PC3M PTB-GFP, PNC prevalence imaging, 16 h; active compounds read low;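 active = readout at or below -70, meaning at least 70% loss of cells showing the perinucleolar compartment, a nuclear body marking cancer cells; inconclusive = readout between -30 and a set limit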;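 note: plate controls were DMSO wells for no effect and camptothecin positive control wells for full effect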
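Compounds are pinned in duplicate onto adhered PC3M cells stably expressing GFP-tagged PTB and incubated 16 h at 37 C. Cells are then fixed, nuclei stained with Hoechst, and PNC-positive cells counted.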
HPGD block = blocks human HPGD enzyme activity; P15428; purified HPGD, NADH fluorescence kinetic, PGE2 substrate; Potency, µM, inactives show top-dose activity change, negative = inhibition, most hits filed as inhibitors; 4.3% of 150,000 active; AID 894; note: potency is the fitted concentration of half-maximal effect
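20 nM HPGD preincubated 15 min at room temperature with compound in 50 mM Tris-HCl pH 8, 0.01% Tween 20. Started with 1 mM NAD+ and 30 uM prostaglandin E2; NADH fluorescence (360/450 nm) read 5 times over 30-s intervals, last minus first.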
ALOX12 inhib = 12-hLO (ALOX12) enzyme inhibition; purified 12-hLO, xylenol orange hydroperoxide absorbance; Potency, µM (top dose mostly 57.1 µM), inactives show at the top dose activity change, negative = inhibition, actives largely listed as inhibitors; P18054; 0.12% of 150,000 active; active = well fitted inhibition curve with a large enough effect; inconclusive = small, poorly fitted or top-dose-only effect; note: potency is the fitted concentration of half-maximal effect; nearly all actives have a fitted effect of over 55% in size
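150 nM 12hLO, 25 mM Hepes pH 7.0 + 0.01% Triton X-100; cpd preinc 15 min RT; 40 uM arachidonic acid, 30 min RT; Fe-XO 30 min; A573/A405 ratio as read-out.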
ALDH1A1 inh = blocks purified human ALDH1A1 activity | P00352 | Purified ALDH1A1, NADH fluorescence, propionaldehyde substrate | Potency, µM (top dose mostly 75.3 µM), without a hit: at the top dose activity, negative = inhibition, most hits filed as inhibitors | 7.3% of 220,000 active | AID 1030;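 note: potency is the fitted concentration of half-maximal effect; plate controls were no enzyme wells and a reference inhibitor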
Target sequence (P00352 whole entry, looked up): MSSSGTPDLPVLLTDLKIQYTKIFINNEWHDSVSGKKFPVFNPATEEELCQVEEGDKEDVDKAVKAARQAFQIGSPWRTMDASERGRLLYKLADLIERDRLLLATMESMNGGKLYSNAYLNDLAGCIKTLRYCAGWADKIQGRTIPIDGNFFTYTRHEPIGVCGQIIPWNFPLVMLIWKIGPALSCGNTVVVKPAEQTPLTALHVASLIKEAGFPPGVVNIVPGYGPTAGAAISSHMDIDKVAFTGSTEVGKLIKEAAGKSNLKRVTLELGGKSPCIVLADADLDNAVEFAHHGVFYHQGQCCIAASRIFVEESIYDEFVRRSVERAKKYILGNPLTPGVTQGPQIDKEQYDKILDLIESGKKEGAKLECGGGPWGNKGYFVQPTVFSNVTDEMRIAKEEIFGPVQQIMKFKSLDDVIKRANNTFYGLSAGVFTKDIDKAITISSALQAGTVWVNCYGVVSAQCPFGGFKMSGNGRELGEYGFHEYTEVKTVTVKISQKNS
Lamin A splicing = changes lamin A minigene splicing in HeLa cells; AID 1487; 0.01% of 200,000 active; HeLa LMNA splicing GFP/RFP minigene ratio, 48 h; Potency, µM (highest dose often 46.1 µM), for the others: at the highest dose ratio change, negative = inhibition, most hits filed as inhibitors; active = well fitted inhibition curve with a large enough effect in the signal ratio, with a control signal flat, not every such curve was filed as active; inconclusive = small, poorly fitted or top-dose-only effect, or effect the other way, or a change in a side signal; the % refers to the signal ratio; note: potency is the fitted concentration of half-maximal effect
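Read-out is the ratio of GFP to DsRed2 object intensity, acquired by 488 nm laser-scanning cytometry on HeLa lamin A-EGFP minigene reporter cells. Compound incubation 48 hrs at 37 °C in Opti-MEM with 2% FBS; DMSO 0.5% final.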
Numbers without * were called inactive; ? = inconclusive; / = no result shown; [ ] = dose if it differs, or a comment. Unless noted, calls come from the whole dose curve; as a rule, active = well fitted inhibition curve with a large enough effect (not every such curve was filed as active); inconclusive = small, poorly fitted or top-dose-only effect, or another doubt; inactive = no such curve, though single readings can be large or run the other way. Unless noted, % is set by controls: 0 for no effect and ±100 for the full control effect.

SMILES | PNC inhibitor | HPGD block | ALOX12 inhib | ALDH1A1 inh | Lamin A splicing
CC1(C)CC(=O)C=C(N=CC2=C(O)CC(C)(C)CC2=O)C1 | ? | -14% | -2% | 8.9µM* | 8%
CC(C)C1=CC2=CCC3[C@@](C)(CCC[C@@]3(C)C(=O)O)C2CC1 (stereo partly specified) | / | -7% | -1% | -12% | -8%
CCOC(=O)c1ccc(NC(=O)c2cc3c([nH]c2=O)CC(c2ccccc2)CC3=O)cc1 (stereo unspecified) | / | / | / | / | 15%[46 µM]
Cc1ccccc1OCC(=O)Nc1ccc2nc(SCC(=O)N3CCc4ccccc43)sc2c1 | / | / | / | / | 14%[46 µM]
COc1ccccc1NC(=O)CN1CCN(CC(=O)Nc2ccc(F)c(F)c2)CC1 | / | / | / | / | 11%[46 µM]
CCCCC[C@H](O)/C=C/C1=C(CCCCCCC(=O)O)C(=O)CC1 | -115* | -8% | -5% | 0% | ?
COc1cccc2cc(-c3nc4sc(C(=O)Nc5ccc(F)cc5F)c(C)c4c(=O)[nH]3)c(=O)oc12 | / | / | / | / | 1%[46 µM]
O=C(c1cc(-c2ccco2)on1)N1CCCc2ccccc21 | ? | -22% | -12% | 8.9µM* | 8%
COC(=O)[C@@H](NC(=O)NCc1ccco1)C(C)C | 0 | -9% | -6% | 10µM* | -1%
COc1cccc(NC(=S)/C(=C(\[O-])c2ccc([N+](=O)[O-])cc2)[n+]2ccccc2)c1 | / | / | / | 13µM* | -9%[46 µM]
COc1ccccc1C(=O)Nc1cccc(N(C)S(C)(=O)=O)c1 | -100* | -14% | 0% | -4% | -12%
Cc1ccc(S(=O)(=O)NCC(C)NS(=O)(=O)c2ccc(C)cc2)cc1 (stereo unspecified) | ? | -6% | -13% | 0.4µM* | -15%
C[C@@H](COc1ccc(/C=C\c2ccccc2)cc1)[N+](C)(C)C | / | / | -6% | / | /
COC(=O)c1ccc(/C=N/OCC(=O)NC2CCCC(C)C2C)cc1 (stereo unspecified) | 11 | 11µM* | 1% | 2% | 4%
O=c1cc(-c2ccccc2Cl)oc2ccc([N+](=O)[O-])c(O)c12 | 43 | 11µM* | -12%[0.00818 µM] | 14% | ?
CCN1CCC(N(Cc2ccc(F)cc2)C(=O)Nc2ccc(C)c(F)c2)CC1 | / | / | / | / | -1%[46 µM]
O=C(Nc1cccc(-c2nc3cccnc3s2)c1)C1c2ccccc2Oc2ccccc21 | -119* | ? | 3% | ? | 10%
COCCNC(=O)/C(C#N)=C1\N=C(N)c2ccccc21 | 7 | 14µM* | 1% | ? | -7%
Cc1ccc(/C=N/n2c(COc3ccccc3)n[nH]c2=S)o1 | / | / | / | 11% | /
O=C(Nc1ccccc1C(F)(F)F)N1CCOc2ccc(Cl)cc21 | / | / | / | / | -24%[46 µM]
NC(C(=O)O)C(O)C(=O)O (stereo unspecified) | / | 1% | 0% | 3% | -4%
Cc1c(C(=O)C(=O)NCc2ccco2)c2ccccc2n1C | / | / | / | -1% | /
CCOc1ccc2c(c1)c1nnc(SCC(=O)N3CCCCC3C)nc1n2C (stereo unspecified) | 5 | 16µM* | -2% | 13µM* | 4%
CSc1nc2ccc(NC(=O)C3CCCO3)cc2s1 (stereo unspecified) | 10 | 28µM* | 7% | ? | -3%
CCN1C(=O)c2cccc3c(S(=O)(=O)Nc4nc(C)cs4)ccc1c23 | ? | -21% | -12% | 3.5µM* | ?
SMILES | PNC inhibitor | HPGD block | ALOX12 inhib | ALDH1A1 inh | Lamin A splicing
CC1CC(C)(C)NC(=S)S1 (stereo unspecified) | -24 | 22µM* | -5% | 13µM* | 3%
Cc1ccc(/C=c2/sc3n(c2=O)CCCN=3)o1 | 231 | -27% | -4% | 3.5µM* | -4%
COc1ccc(NC(=O)c2cc(-c3ccccc3)nc3c2c(C)nn3-c2ccccc2)c(OC)c1 | -89* | ? | -2% | 172% | ?
Cc1ccc(NC2=NCC(=O)N2CCc2ccccc2)cc1C | -9 | -12% | -5% | 4% | -8%
O=c1cc(-c2ccccc2)oc2cc(O[C@@H]3O[C@H](CO)[C@@H](O)[C@H](O)[C@H]3O)c(O)c(O)c12 | / | 11µM* | -3% | ? | /
C=CCSc1nc2ccccc2c(=O)n1Cc1ccco1 | / | -9% | 4%[11.4 µM] | -5%[13.5 µM] | /
Cc1ccccc1C(=O)NC(=S)NCc1cccnc1 | / | / | / | 0% | /
CC1(C)CC2C1CC[C@]1(C)CCC3C(C(=O)O)CC(=O)O[C@]32C1 (stereo partly specified) | / | -9% | 0% | 23% | ?
CCCCn1cc(S(=O)(=O)c2ccc(Cl)cc2)c(=O)c2cc(F)c(N3CCCC(C)C3)cc21 (stereo unspecified) | / | / | / | / | -4%[46 µM]
O=[N+]([O-])c1cccc(C(F)(F)F)c1 | / | 1% | -4% | 14% | /
O=C(NNS(=O)(=O)c1ccc(Br)cc1)c1cccs1 | / | / | / | -2% | -4%[46 µM]
COc1ccc2c(c1)c(=O)cc(-c1ccccc1)n2C | -4 | ? | -3% | ? | -4%
CCCCn1c(CCC)nc([N+](=O)[O-])c1Sc1ccc(Cl)cn1 | ? | -15% | -7% | 7.1µM* | ?
Cc1ccc(N(Cc2cccs2)C(=O)c2ccccc2)cc1 | / | / | / | / | 16%[46 µM]
Oc1ccc(O)cc1 | / | 7.9µM* | -8% | -14% | ?
c1ccc2c(c1)oc1c(Nc3ccc4c(c3)OCCO4)ncnc12 | 20 | -19% | 5% | 23% | 5%[0.0737 µM]
O=C(NCc1ccccc1)C1=C[C@@H](C2CC2)C[C@@H](OCc2ccc(CO)cc2)O1 | / | / | / | 11µM* | /
O=C(CSc1nnc(-c2cnccn2)n1Cc1ccco1)c1ccc(Cl)cc1 | ? | ? | -7% | ? | ?
Cc1nc2c3ccccc3nc(SCC(=O)N3CC(C)CC(C)C3)n2n1 (stereo unspecified) | 16 | ? | 0% | 7.1µM* | -21%
COc1ccc(NCC(=O)Nc2ccc(Br)cc2F)c(OC)c1 | / | / | / | 1.6µM* | ?
COc1ccccc1N(CC(=O)NCc1ccccc1)C(=O)CCC(=O)Nc1ccccn1 | -100* | -14% | 2% | -8% | -8%
CC(C)Cn1c(N)c(C(=O)COC(=O)c2ccc(O)cc2)c(=O)n(C)c1=O | / | / | / | 7.9µM* | /
CN(C)c1ccnc(Oc2ccc(C(C)(C)C)cc2)c1C#N | 33 | 35µM* | -5% | ? | ?
N#CCCN(C1CCCCC1)S(=O)(=O)CCOc1ccccc1 | ? | -4% | 3% | 8.9µM* | 9%
COc1ccc(Nc2nc(-c3sc(N)nc3C)cs2)cc1 | ? | -23% | -8% | 7.1µM* | 12%
